Screening results from PubChem BioAssay.
KCNQ2 block: rat KCNQ2 potassium channel inhibitors, primary screen, cell-based, CHO-K1, FluxOR thallium flux, B-score. Potassium voltage-gated channel subfamily KQT member 2 (Rattus norvegicus), O88943. 20 min; hits give low values. B-score at 10 µM. 1.1% of 310,000 active;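 active means fluorescence ratio B-score at most minus 3 library SDs, with starting brightness B-score within 2 library SDs, cut at about -5.5 in these data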
KCNQ2 enhance: potentiators of rat KCNQ2 potassium channel. AID 2239, 2010. 0.54% of 310,000 active. B-score at 10 µM. Potassium voltage-gated channel subfamily KQT member 2 (Rattus norvegicus), O88943. CHO-K1 KCNQ2, FluxOR thallium flux fluorescence; hits give high values;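 active means fluorescence ratio B-score at least 3 SD of library B-scores, with initial fluorescence B-score within 3 of them, cut at about 5.3 in these data; same plate scores as AID 2156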;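 further: B-score of peak minus minimum over baseline fluorescence ratio after K+ and Tl+ stimulus; positive B-score means potentiation of KCNQ2 with more thallium influx and brighter signal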
Kir21 conf inh: mouse Kir2.1 channel blockers, retest, confirmation, cell-based, FluxOR thallium flux, duplicate; shares compounds with KCNQ2 enhance; Kir2.1-expressing cells, FluxOR thallium flux fluorescence; hits give low values; Tl flux remaining, % of negative control (hits give low values), % at 10 µM; 41% of 2,300 active;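 active means Primary-screen hit whose thallium flux fell at least 3 control SD below untreated wells in both duplicates, with normal baseline fluorescence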
HEK293 Tl flux: counter-screen for Kir2.1 inhibitors: effect in parental HEK293 cells | shares compounds with KCNQ2 enhance | FluxOR thallium flux fluorescence; 0% = unstimulated blank wells | FluxOR signal as % of negative control (100 = no effect), % at 10 µM | 19% of 2,300 active | AID 2105;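 active means dye signal at least 3 control SD above or below untreated wells in both duplicates, raw fluorescence within 3, either direction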;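 further: percent is based on the flux ratio of peak minus minimum fluorescence over baseline F0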
CHO-K1 ctr: nonspecific thallium flux increase in parental CHO-K1, confirmation, counter-screen for KCNQ2 potentiator project, cell-based, FluxOR thallium flux, duplicate; shares compounds with KCNQ2 enhance; parental CHO-K1 cells, FluxOR thallium flux fluorescence; zero = vehicle mean+3SD, 100% = vehicle-minus-blank window; activity increase over 3SD of controls, % at 10 µM; 43% of 1,200 active; AID 2282, 2010;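 active means signal rise of at least 3 SD above the untreated control mean, in both duplicate wells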;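 further: counter screen of KCNQ2 potentiator hits so any rise reflects channel-independent effects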
KCNQ1 pot spec: human KCNQ1 channel potentiation off-target, confirmation, selectivity assay for KCNQ2 potentiator project, cell-based, CHO, FluxOR thallium flux; shares compounds with KCNQ2 enhance; CHO KCNQ1 stable, FluxOR thallium flux fluorescence; beyond 3SD, as % of vehicle-control signal; activation over 3SD threshold, % at 10 µM; 28% of 1,200 active; AID 2283, 2010;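 active means fluorescence ratio rise of at least 3 SD of vehicle wells above their mean, in both replicate wells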
KCNQ2 pot confirm: rat KCNQ2 channel potentiators, confirmation, cell-based, CHO, FluxOR thallium flux, duplicate; shares compounds with KCNQ2 enhance; CHO-KCNQ2 cells, FluxOR thallium flux fluorescence; potentiation, less the hit threshold, % at 10 µM; 68% of 1,200 active;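 active means fluorescence ratio rising 3 SD or more over the vehicle control mean in both replicates, plus primary screen hit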;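 further: peak minus minimum thallium fluorescence divided by baseline after K/Tl stimulus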
Kir21 spec: mouse Kir2.1 channel activation off-target, confirmation, selectivity assay for KCNQ2 potentiator project, cell-based, HEK293, FluxOR thallium flux. shares compounds with KCNQ2 enhance. HEK293 Kir2.1, FluxOR thallium flux fluorescence. activity over 3SD threshold, % at 10 µM. 2% of 1,200 active. AID 2345, 2010;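 active means fluorescence ratio rise of at least 3 SD above the vehicle-control mean, seen in both replicates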
KCNQ2 W236L MoA: potentiators of retigabine-insensitive KCNQ2 W236L, mechanism study for KCNQ2 potentiator project, cell-based, rat KCNQ2 W236L, CHO, automated patch clamp; shares compounds with KCNQ2 enhance; automated patch clamp current; current increase over 3SD of negative controls (%), hits give high values, % at 25 µM; 10% of 940 active; AID 2558, 2010;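 active means current increase at least 3 SD of the untreated controls above them in both duplicate recordings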
A number is an active result; - = inactive; . = no result given. Hits are enriched below; roughly 1.6% of the tested compounds scored in any of these assays.

SMILES	KCNQ2 block	KCNQ2 enhance	Kir21 conf inh	HEK293 Tl flux	others
COc1ccc(CCNc2nc3ccccc3n3cnnc23)cc1OC	-	-	.	.
Cc1nnsc1SCCNC(=O)Nc1ccc(Cl)cc1	-	-	.	.
C=CCn1c(SCc2cccc3ccccc23)nnc1-c1cccnc1	-	.	45.0%	-
O=S(=O)(Nc1nc(-c2sccc2Cl)cs1)c1cc(Cl)ccc1Cl	-	19	-	339%	CHO-K1 ctr=17;KCNQ1 pot spec=-;KCNQ2 pot confirm=149;Kir21 spec=-;KCNQ2 W236L MoA=-
O=C(Cn1ncc2c3ccccc3n(Cc3ccccc3F)c2c1=O)N1CCN(c2ccccn2)CC1	-	11.3	-	-	CHO-K1 ctr=37.9;KCNQ1 pot spec=-;KCNQ2 pot confirm=24.1;Kir21 spec=-;KCNQ2 W236L MoA=-
CC(CCc1ccc(O)cc1)NCCc1ccc(O)c(O)c1 (configuration not stated)	-	-	.	.
C/C(=N\OC(=O)C1CC1)C1CC1c1ccc(F)cc1 (configuration not stated)	-	.	.	.
COc1ccc(NC(=O)C2CC3CCC2C3)c(OC)c1 (configuration not stated)	-	9.8	-	-	CHO-K1 ctr=69;KCNQ1 pot spec=58;KCNQ2 pot confirm=61;Kir21 spec=-;KCNQ2 W236L MoA=-
COC(=O)CSc1nc2c(c(-c3ccc(C)o3)c1C#N)CCCC2	-	22	-	-	CHO-K1 ctr=-;KCNQ1 pot spec=-;KCNQ2 pot confirm=41;Kir21 spec=-;KCNQ2 W236L MoA=-
OCCOCCn1c(C2CCCN2c2nc(-c3ccc(F)cc3)cs2)nc2cc(Cl)c(Cl)cc21 (configuration not stated)	-	.	.	.
CCc1nnc2c(N(C)S(=O)(=O)c3ccc(C)cc3)nc3ccccc3n12	-	-	.	.
O=C(CN1C(=O)NC(c2ccccc2)(c2ccccc2)C1=O)NCCNCCO	-	-	.	.
Nc1nc(CN2CCN(C(=O)c3ccco3)CC2)nc(Nc2cccc(Cl)c2)n1	-	.	.	.
COc1ccccc1CNC(=O)COc1ccccc1C	-	.	.	.
Cc1nc(N2CCN(Cc3ccccc3)CC2)c(C#N)c2c1COC(C)(C)C2	-	.	60.0%	-
Oc1c(Cl)cc(Cl)c2c1NCCC2	-	6.3	-	-	CHO-K1 ctr=4.8;KCNQ1 pot spec=1.6;KCNQ2 pot confirm=6.1;Kir21 spec=-;KCNQ2 W236L MoA=-
COc1ccc2nc(NNC(=O)c3cc(=O)c4ccccc4o3)sc2c1	-	13.1	-	-	CHO-K1 ctr=-;KCNQ1 pot spec=-;KCNQ2 pot confirm=-;Kir21 spec=-
CCN1CCN(c2ccc(S(=O)(=O)N3CCOCC3)cc2NC(=O)C(C)Oc2ccc(Cl)cc2)CC1 (configuration not stated)	-	-	.	.
COc1ccc2c3c(cccc13)C(=O)CC2	-	.	.	.
O=C(CSc1ccc(-c2cccnc2)nn1)Nc1ccc(F)cc1	-	.	.	.
Cc1ccccc1C(=O)O/N=C(\N)c1ccccc1	-	.	.	.
O=C(Nc1sc2c(c1C(=O)O)CCCC2)c1cccc(Cl)c1	-	5.44	-	-	CHO-K1 ctr=-;KCNQ1 pot spec=-;KCNQ2 pot confirm=4.9;Kir21 spec=-;KCNQ2 W236L MoA=-
CCOc1ccccc1NC(=O)c1nc(S(=O)(=O)Cc2ccccc2)ncc1Cl	-	-	.	.
CNc1nc(C)cc(C)c1S(=O)(=O)c1ccc(C)cc1	-	.	-	-
CC(C)(C)c1ccc(C(=O)N2CCN(C(=O)c3ccco3)CC2)cc1	-	.	.	.
CC(C)OCCCN1CN(S(=O)(=O)c2cccs2)c2nc3ccccc3nc21	-	.	.	.
